# From publication PMC4336329 (PLoS ONE, 2015)
# The campaign covered roughly 310,000 compounds. About 14,000 (4.5%) showed an effect of 50% or more. Effects have a minus sign here. The entries come from a sample that favours strong results as a whole.
# Biological target: human ether-à-go-go-related gene (hERG) potassium channel (human, UniProt Q12809)
# Assay: primary screen, population patch clamp on CHO cells stably expressing hERG; higher = less effect of the substance
# 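Further: peak tail current of the secondary pulse compared with the same well before compound.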
# Sequence of human ether-à-go-go-related gene (hERG) potassium channel (Q12809 whole entry, looked up): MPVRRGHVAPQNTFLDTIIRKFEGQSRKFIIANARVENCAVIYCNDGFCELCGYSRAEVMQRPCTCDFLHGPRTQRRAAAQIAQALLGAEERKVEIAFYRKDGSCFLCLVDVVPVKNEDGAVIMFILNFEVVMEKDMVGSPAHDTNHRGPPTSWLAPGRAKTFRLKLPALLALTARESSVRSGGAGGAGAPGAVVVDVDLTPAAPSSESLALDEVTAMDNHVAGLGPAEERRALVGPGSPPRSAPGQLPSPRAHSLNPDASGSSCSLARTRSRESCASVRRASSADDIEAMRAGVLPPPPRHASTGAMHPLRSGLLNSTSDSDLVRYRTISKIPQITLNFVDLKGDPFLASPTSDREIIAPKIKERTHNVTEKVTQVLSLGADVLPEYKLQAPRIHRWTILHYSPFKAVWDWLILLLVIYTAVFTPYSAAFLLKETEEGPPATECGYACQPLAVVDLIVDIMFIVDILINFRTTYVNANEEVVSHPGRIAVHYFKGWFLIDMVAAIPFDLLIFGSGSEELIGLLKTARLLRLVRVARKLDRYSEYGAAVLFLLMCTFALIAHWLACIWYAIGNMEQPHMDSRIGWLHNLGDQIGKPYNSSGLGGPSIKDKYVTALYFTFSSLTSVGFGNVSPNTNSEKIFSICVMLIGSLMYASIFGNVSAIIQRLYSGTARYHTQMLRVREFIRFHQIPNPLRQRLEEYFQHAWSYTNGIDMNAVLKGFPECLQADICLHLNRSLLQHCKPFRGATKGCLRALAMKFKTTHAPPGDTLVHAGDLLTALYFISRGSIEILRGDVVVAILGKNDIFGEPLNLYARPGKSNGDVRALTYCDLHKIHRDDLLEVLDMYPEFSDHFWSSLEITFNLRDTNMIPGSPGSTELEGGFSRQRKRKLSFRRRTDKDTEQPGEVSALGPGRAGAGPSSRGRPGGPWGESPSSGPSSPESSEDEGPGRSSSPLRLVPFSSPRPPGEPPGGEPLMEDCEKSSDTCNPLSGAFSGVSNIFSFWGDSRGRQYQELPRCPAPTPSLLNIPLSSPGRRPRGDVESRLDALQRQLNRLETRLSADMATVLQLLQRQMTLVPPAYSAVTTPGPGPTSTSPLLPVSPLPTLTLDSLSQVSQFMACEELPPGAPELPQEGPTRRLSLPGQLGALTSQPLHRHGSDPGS
row,Structure (SMILES),"hERG current change (%, negative = inhibition) at 10uM [%]"
1,Cc1ccc(C(=O)NCN2CCN(c3ccc(F)cc3)CC2)cc1,-28.9
2,Cc1nc2sc3c(c2c(=O)[nH]1)CCC3,12.1
3,COc1ccc(CCC(C)N2CCC(CO)(Cc3ccccc3)CC2)cc1 (stereo not drawn),-73.4
4,Cc1ccc(-n2c(C)nnc2SCC(=O)N2CCc3ccccc3C2)cc1C,-21.9
5,O=C(NNc1nc(-c2ccccc2)c2cc(Br)ccc2n1)c1ccc(S(=O)(=O)N2CCCCC2)cc1,8.26
6,O=C(Nc1nc2n(n1)C(c1ccccc1)CC(c1ccc(Cl)cc1)N2)c1ccco1 (stereo not drawn),-53.1
7,COc1ccc(C(=O)NC2CCCCC2)cc1S(=O)(=O)N1CCOCC1,-14.8
8,COc1cc2c(cc1NC(=O)C(C)OC(=O)/C=C/c1ccc(OC(F)F)cc1)oc1ccccc12 (stereo not drawn),7.07
9,CCn1cc(CN2CCN(CCC(C)C)C(CCO)C2)c2ccccc21 (stereo not drawn),-31.9
10,Cc1cc(C)c(C(=O)N2CCCC(CNC(=O)C3(c4ccc(Cl)cc4)CC3)C2)c(=O)[nH]1 (stereo not drawn),6.58
11,COc1ccccc1/C=C/CN1CCCC(CCC(=O)NCc2ccccc2F)C1 (stereo not drawn),-65.7
12,COC(=O)c1ccc(Oc2coc3cc(OCc4cnn(-c5ccccc5)c4)ccc3c2=O)cc1,7.07
13,COc1ccc(CC(=O)OCC(=O)Nc2ccc(OC(F)F)cc2)cc1OC,-19.7
14,COc1ccc(-c2nnc(SCc3ccc(C(=O)O)cc3)o2)cc1OC,13.7
15,CCn1c(=O)n(CCc2ccccc2)c(=O)c2c3c(sc21)CCCC3,1.05
16,CSc1ccc(CN2CCC(CO)(CCOc3ccccc3)CC2)cc1,-78.4
17,COc1ccc([C@H]2CC(=O)C=C(c3cccc(OC)c3)C2)cc1,-82.1

row,Structure (SMILES),"hERG current change (%, negative = inhibition) at 10uM [%]"
1,O=C1CC(N2CCC(n3c(=O)[nH]c4ccccc43)CC2)C(=O)N1c1ccc(F)cc1 (stereo not drawn),-7.5
2,CCOC(=O)N1CCN(Cc2cn[nH]c2-c2ccc(-c3ccccc3)cc2)CC1,-54.8
3,Cl.c1ccc(Cn2nnnc2CN2CCCC2)cc1,2.31
4,Cc1ccnn1CCC(=O)N1CCCC(N2CCN(c3cccc(Cl)c3)CC2)C1 (stereo not drawn),-30.3
5,Cc1ccc(CSCC(=O)N(C)CC(=O)Nc2c(Cl)cccc2Cl)cc1,-9.07
6,O=C(NCC(=O)N(c1ccc(F)cc1)C(C(=O)NC1CCCC1)c1cccnc1)c1cccs1 (stereo not drawn),7.21
7,O=C(c1cc[n+]([O-])cc1)N1CCCC(N2CCN(c3cccc(C(F)(F)F)c3)CC2)C1 (stereo not drawn),-6.27
8,CCn1c(SCC(N)=O)nnc1-c1ccc2c(c1)OCO2,-0.333
9,Cn1c(CCN2CCCCC2)nc2cc(NC(=O)Nc3ccccc3)ccc21,-28
10,COc1ccc(N)c2c1C(=O)c1ccccc1C2=O,-10.4
11,CCN(CC)CCN1C(=O)c2ccccc2NC1c1ccccc1F (stereo not drawn),-46.3
12,CCCCCC(=O)NC(=S)Nc1ccc(NC(=O)c2ccco2)cc1,2.58
13,CCOc1ccc(NC(=O)CN2CCN(CC(=O)Nc3ccc(C(=O)OC)cc3)CC2)cc1,-66.2
14,COC(=O)C1=C(C(=O)OC)[C@@H]2N(C)c3ccc(OC)cc3[C@@]23C[C@@H](C(=O)OC)N(C(=O)c2ccco2)C3=N1,-50.6
15,CCn1cc(C(=O)N2CCn3c(nc4ccccc43)C2)c(=O)c2ccc(C)nc21,-12.4
16,O=C(O)C(=O)O.O=C(c1cccnc1)N1CCN(Cc2ccccc2Br)CC1,4.7
